Values joined by “and” are separate entries in the source; they are usually repeats but may differ in a detail not shown here. Equal entries are not always repeated. Results filed as inconclusive are left out. Active and inactive are the calls of the source. Unless noted, calls come from the whole dose curve; as a rule, active = well fitted curve in the direction sought with a large enough effect; inconclusive = small, poorly fitted or top-dose-only effect, or another doubt; inactive = no such curve, though single readings can be large; an effect the other way counts as inactive or inconclusive.

Potency and outcome data for 29 compounds are collected here from PubChem BioAssay (NCATS).

Assay [1] concerns the target Cytochrome P450 2C9 (Homo sapiens) (UniProt P11712). The experiment in a line: Cytochrome P450 family 2 subfamily C member 9 (CYP2C9) small molecule antagonists: luciferase biochemical (cell-free) qHTS assay (AID 1645842; active = well fitted curve in the direction sought with a large enough effect in the repeat runs; an effect the other way counts as inactive or inconclusive; note: nearly all actives have a fitted effect of over 55% in size; note: potency is the fitted concentration of half-maximal effect). The method in brief:
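Luminescence, after 20 min with luciferin detection reagent, reflected CYP2C9 turnover during a 1 h NADPH-driven reaction at 37C. Enzyme-substrate mix contained 0.4% bovine serum albumin and was preincubated with compound 10 min at room temperature.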

Assay [2] deals with N-terminal Xaa-Pro-Lys N-methyltransferase 1 (Homo sapiens) (UniProt Q9BV86). Kind of assay: Confirmatory qHTS for Inhibitors of N-terminal methyltransferase 1 (NTMT1): MTaseGlo Assay (AID 1645874).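 Note: luminescence from SAH made as NTMT1 methylates SPKRIA peptide using SAM; series mostly up to about 100 µM; nearly all actives have a fitted effect of over 65% in size.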 In outline: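 qHTS format: NTMT1 125 nM, SAM 100 uM, peptide SPKRIA 1 uM final; 15 min compound preincubation, 30 min reaction at room temperature. MTase-Glo luminescence.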
Sequence of N-terminal Xaa-Pro-Lys N-methyltransferase 1 (Homo sapiens) (Q9BV86 whole entry, looked up): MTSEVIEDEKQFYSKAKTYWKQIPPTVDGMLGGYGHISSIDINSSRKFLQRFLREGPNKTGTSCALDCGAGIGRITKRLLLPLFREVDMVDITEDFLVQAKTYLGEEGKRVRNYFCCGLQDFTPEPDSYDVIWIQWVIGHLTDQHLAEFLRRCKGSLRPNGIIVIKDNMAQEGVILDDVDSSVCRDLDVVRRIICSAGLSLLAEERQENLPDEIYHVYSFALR
For orientation: In qHTS, concentration-response curves come from the screen itself.

Assay [3] is described as follows: Primary qHTS for inhibitors of nuclear receptor binding SET domain protein 2 (NSD2) in an isogenic RCH-ACV NSD2 p.E1099K mutant (9B) (AID 1645876). Note: nearly all actives have a fitted effect of over 70% in size. Note: potency is the fitted concentration of half-maximal effect.
Assay [4] concerns the target Rap guanine nucleotide exchange factor 3 (Homo sapiens) (UniProt O95398). The experiment in a line: Confirmatory qHTS for agonist of cAMP-regulated guanine nucleotide exchange factor 3 (EPAC1) (AID 1645881).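 Note: EPAC1 catalysed release of BODIPY-GDP from Rap1B seen as fluorescence loss; nearly all actives have a fitted effect of over 75% in size.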
Assay [5] has as its target Rap guanine nucleotide exchange factor 4 (Homo sapiens) (UniProt Q8WZA2). Kind of assay: Confirmatory qHTS for agonist of cAMP-regulated guanine nucleotide exchange factor 4 (EPAC2) (AID 1645884).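 Note: nucleotide exchange releases bodipy-GDP from Rap1 and this lowers its fluorescence; nearly all actives have a fitted effect of over 65% in size.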
The target of assay [6] is Rap guanine nucleotide exchange factor 3 (Homo sapiens) (UniProt O95398). The experiment in a line: Counterscreen qHTS for antagonist of cAMP-regulated guanine nucleotide exchange factor 3 (EPAC1) (AID 1645888).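 Note: fluorescence loss as bound BODIPY-GDP is released from Rap1B.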 In outline:
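Rap1B–BODIPY-GDP (250 nM) with 50 uM GDP; compounds pin-transferred to 9.74 nM–152 uM final (activator) or from 7.32 nM upwards (inhibitor). Fluorescence Ex/Em 480/540 nm read at 5 and 30 min, then after adding cAMP or buffer, at room temperature.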
A general note: A counterscreen serves to expose hits that act by an unwanted route or on another target.

Assay [7] is described as follows: Primary qHTS for inhibitors of nuclear receptor binding SET domain protein 2 (NSD2) in an RCH-ACV wild type WT cells (2C) (AID 1645877). Note: nearly all actives have a fitted effect of over 70% in size. Note: potency is the fitted concentration of half-maximal effect.

Sequence of Cytochrome P450 2C9 (Homo sapiens) (P11712 whole entry, looked up): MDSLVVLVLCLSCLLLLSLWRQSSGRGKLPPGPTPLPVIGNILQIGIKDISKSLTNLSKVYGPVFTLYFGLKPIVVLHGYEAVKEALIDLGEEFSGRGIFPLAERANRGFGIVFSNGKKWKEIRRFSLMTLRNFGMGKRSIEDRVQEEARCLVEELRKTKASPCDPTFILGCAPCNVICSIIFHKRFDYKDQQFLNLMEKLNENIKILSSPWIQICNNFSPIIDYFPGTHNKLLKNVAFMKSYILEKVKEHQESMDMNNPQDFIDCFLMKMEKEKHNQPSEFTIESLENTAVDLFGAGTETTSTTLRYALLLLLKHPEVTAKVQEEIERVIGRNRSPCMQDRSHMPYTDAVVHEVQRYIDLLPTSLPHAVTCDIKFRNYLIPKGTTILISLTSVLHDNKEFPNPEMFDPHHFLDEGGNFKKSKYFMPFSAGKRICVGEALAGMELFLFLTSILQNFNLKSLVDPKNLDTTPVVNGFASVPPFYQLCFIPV
Sequence of Rap guanine nucleotide exchange factor 3 (Homo sapiens) (O95398 whole entry, looked up): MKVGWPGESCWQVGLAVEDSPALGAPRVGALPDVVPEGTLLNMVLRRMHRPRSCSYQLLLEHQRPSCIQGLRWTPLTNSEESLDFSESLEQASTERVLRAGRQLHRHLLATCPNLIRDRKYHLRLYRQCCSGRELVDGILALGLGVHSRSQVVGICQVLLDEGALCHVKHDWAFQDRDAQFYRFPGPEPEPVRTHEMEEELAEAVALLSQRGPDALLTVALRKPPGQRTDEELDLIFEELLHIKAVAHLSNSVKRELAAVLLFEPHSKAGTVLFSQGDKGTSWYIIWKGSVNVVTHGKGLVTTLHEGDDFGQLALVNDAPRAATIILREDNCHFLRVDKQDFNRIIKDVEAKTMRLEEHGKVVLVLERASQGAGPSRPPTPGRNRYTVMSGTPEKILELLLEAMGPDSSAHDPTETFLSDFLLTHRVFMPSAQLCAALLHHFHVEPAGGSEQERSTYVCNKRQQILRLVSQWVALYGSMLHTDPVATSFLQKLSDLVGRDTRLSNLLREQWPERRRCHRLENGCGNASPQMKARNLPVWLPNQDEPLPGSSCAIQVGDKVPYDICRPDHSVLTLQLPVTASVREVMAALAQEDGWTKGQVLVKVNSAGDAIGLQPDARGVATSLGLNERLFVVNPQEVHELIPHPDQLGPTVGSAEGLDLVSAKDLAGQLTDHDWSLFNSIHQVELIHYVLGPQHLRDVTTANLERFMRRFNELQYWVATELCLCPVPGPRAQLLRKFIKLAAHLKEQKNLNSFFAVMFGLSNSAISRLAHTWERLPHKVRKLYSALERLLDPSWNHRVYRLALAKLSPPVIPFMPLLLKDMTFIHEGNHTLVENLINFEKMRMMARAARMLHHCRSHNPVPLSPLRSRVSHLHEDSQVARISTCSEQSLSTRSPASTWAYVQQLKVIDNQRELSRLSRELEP
Sequence of Rap guanine nucleotide exchange factor 4 (Homo sapiens) (Q8WZA2 whole entry, looked up): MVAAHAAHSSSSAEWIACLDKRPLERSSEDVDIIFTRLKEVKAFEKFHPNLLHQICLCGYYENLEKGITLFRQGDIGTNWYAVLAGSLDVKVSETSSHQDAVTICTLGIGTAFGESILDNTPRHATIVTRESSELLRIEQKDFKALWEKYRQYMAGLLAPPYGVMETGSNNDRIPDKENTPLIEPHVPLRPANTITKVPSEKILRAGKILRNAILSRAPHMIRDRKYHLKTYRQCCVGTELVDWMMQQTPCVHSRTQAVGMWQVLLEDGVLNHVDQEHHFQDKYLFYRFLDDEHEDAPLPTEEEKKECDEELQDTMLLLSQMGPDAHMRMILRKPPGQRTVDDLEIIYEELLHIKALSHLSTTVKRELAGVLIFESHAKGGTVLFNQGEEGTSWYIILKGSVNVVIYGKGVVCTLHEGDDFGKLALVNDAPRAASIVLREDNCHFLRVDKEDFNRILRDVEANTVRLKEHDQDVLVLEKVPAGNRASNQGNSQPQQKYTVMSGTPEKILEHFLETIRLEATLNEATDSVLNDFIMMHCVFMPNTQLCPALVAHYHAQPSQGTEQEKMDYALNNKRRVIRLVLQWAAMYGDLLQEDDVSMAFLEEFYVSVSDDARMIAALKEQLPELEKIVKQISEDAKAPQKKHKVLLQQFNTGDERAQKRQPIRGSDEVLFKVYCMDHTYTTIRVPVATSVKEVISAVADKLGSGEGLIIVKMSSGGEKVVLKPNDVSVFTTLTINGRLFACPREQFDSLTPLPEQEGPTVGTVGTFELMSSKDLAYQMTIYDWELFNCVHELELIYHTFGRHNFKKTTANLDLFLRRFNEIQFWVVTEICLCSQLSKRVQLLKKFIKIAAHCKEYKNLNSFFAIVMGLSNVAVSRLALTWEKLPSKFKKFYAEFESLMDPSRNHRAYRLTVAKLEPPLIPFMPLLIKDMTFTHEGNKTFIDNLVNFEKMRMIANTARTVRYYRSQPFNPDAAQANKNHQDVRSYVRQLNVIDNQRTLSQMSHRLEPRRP

On to `N#Cc1ccc(Nc2nc(-c3ccc(O)cc3O)cs2)cc1C(F)(F)F`, for which the Potency in assay [1] was 1.69 µM (active); in assay [3] it was 16.3 µM (active). The Potency entry in assay [2] is “inactive”. Moreover, the result in assay [4], in assay [5] and in assay [6] was inactive.
For the compound `CC(C)(C)OC(=O)c1ncn2c1C(C)(C)Nc1ccccc1-2`, in assay [1], the Potency was 10.7 µM (active).
As for `CCC(=O)O`, the Potency entry in assay [1] is “inactive”.
Take `CCS(=O)c1nc(-c2cccc(OCc3ccccc3)c2)cc(C(F)(F)F)n1` (configuration not stated): the Potency is 10.7 µM (active) in assay [1], 5.15 µM (active) in assay [3] and 3.25 µM (active) in assay [7].
With `CCCc1cc(C)n(C)c(=O)c1CN(C)C(=O)c1cc(-c2ccc(N3CCN(C(C)C)CC3)nc2)cc2c1cnn2C(C)C`, the Potency in assay [1] was 0.601 µM (active). Besides, in assay [3], the Potency entry was “inactive”.
Taken in the same sequence, the figures for `COc1ccc(S(=O)(=O)Nc2cc(Cl)cc(Cl)c2OC)cc1N1CCNCC1` were 12 µM (active) and 20.5 µM (active).
For the compound `COc1ccc(NC(=O)c2ccc(C(=N)N(C)C)cc2)c(C(=O)Nc2ccc(Cl)cn2)c1`, the Potency in assay [1] is 3.79 µM (active). The Potency entry in assay [3] and in assay [7] was “inactive” each time.
Turning to `C=CC(=O)Nc1cccc(Nc2nc(Nc3ccc(NC4CN(CCF)C4)cc3OC)ncc2C(F)(F)F)c1`, the Potency was 0.268 µM (active) in assay [1]; 4.59 µM (active) and 5.9 µM (active) in assay [3]; 4.09 µM (active) and 6.61 µM (active) in assay [7].
Regarding `COc1ccc(N(C(=O)Nc2c(C)cccc2C)c2cc(Nc3ccc(N4CCN(C)CC4)cc3)ncn2)c(OC)c1`, the Potency in assay [1] is 13.5 µM (active); in assay [3], 10.3 µM (active).
As for `Cc1ccc(O)cc1Nc1ccnc(Nc2cccc(C(N)=O)c2)n1`, the Potency in assay [1] is 1.9 µM (active); in assay [3], 4.59 µM (active); in assay [7] it was 4.09 µM (active).
With `Cn1ncc(Cl)c1-c1cc(C(=O)N[C@H](CN)Cc2ccc(F)c(F)c2)sc1Cl`, the Potency in assay [1] is 13.5 µM (active); in assay [3], 1.63 µM (active) and 1.05 µM (active); in assay [7], 2.05 µM (active) and 1.05 µM (active).
On to `Cc1csc(N(C(=O)CSc2ccc(-c3ccccc3)nn2)C2CC2)n1`, for which the Potency in assay [1] is 10.7 µM (active). Also, the Potency entry in assay [3] and in assay [7] was “inactive” in each case.
Regarding `N#CC(CCCN1CCN(/N=C/c2cccnc2)CC1)(c1ccccc1)c1ccccc1`, the Potency in assay [1] was 7.56 µM (active). In addition, the Potency entry in assay [3] and in assay [7] was “inactive” each time.
As for `O=C(Nc1ccc(-n2nc(C(F)(F)F)cc2C(F)(F)F)cc1)c1ccncc1F`, the Potency in assay [1] is 26.8 µM (active); in assay [3], 20.5 µM (active).
Taken in the same sequence, the figures for `COc1cc(-c2cn(C3CCc4c(F)cccc4N(CC(F)(F)F)C3=O)nn2)ccc1-n1cnc(C)c1` (configuration not stated) were 12 µM (active) and 18.3 µM (active).
As for `Cc1cc(-c2cc(OC(=O)c3ccccc3)ccc2Cl)cc2nnc(Nc3ccc(OCCN4CCCC4)cc3)nc12`, in assay [1], the Potency entry was “inactive”. The Potency in assay [3] was 12.9 µM (active); in assay [7] it was 7.96 µM (active).
Regarding `COc1cc2ncnc(Oc3ccc(CC(=O)Nc4cnn(C(C)C)c4)cc3)c2cc1OC`, the Potency in assay [1] is 13.5 µM (active); in assay [3] it was 16.3 µM (active).
With `O=S(=O)(N[C@H]1CCCC[C@@H]1N1CCOCC1)c1ccc(Cl)cc1`, the Potency in assay [1] was 5.35 µM (active). In addition, the Potency entry in assay [3] and in assay [7] was “inactive” throughout.
With `CC(C)CCNc1ncccc1C(=O)N1CCN(Cc2ccccc2)CC1`, in assay [1], the Potency is 10.7 µM (active). Also, the Potency entry in assay [3] and in assay [7] was “inactive” each time.
In the case of `COc1ccc(-c2cnc3c(-c4cccc5ncccc45)cnn3c2)cc1`, in assay [1], the Potency was 12 µM (active). Also, the Potency entry in assay [3] and in assay [7] was “inactive” each time.
With `N#Cc1cc(-c2ccnc(Nc3ccc(N4CCOCC4)cc3)n2)ccc1OC1CCOCC1`, the Potency is 2.13 µM (active) in assay [1] and 1.45 µM (active) in assay [3].
On to `COc1cc2c(cc1OCCCN1CCCC1)N=C(N)C21CCC1`, for which the Potency result in assay [1], in assay [3] and in assay [7] was “inactive” in each case.
In the case of `CCCCc1c(-c2ccc(OC)cc2)[nH]c2nccnc12`, the Potency entry in assay [1] is “inactive”. Further, the Potency in assay [3] is 3.65 µM (active).
On to `CNc1ccc([N+](=O)[O-])c(Nc2ccc3[nH]ncc3c2)n1`, for which the results for the Potency in assay [1], in assay [3] and in assay [7] were 0.756 µM (active), 7.28 µM (active) and 7.28 µM (active), respectively.
For the compound `CCOc1ccc(CCNC(=O)c2cc3sc(Cl)cc3n2C)cc1OCC`, in assay [1], the Potency is 2.39 µM (active). In addition, the Potency entry in assay [3] and in assay [7] was “inactive” each time.
`CNc1cc2[nH]c(=O)n(-c3ccc(NC(=O)NS(=O)(=O)c4ccc(Cl)s4)cc3)c(=O)c2cc1F`: the Potency entry in assay [1], in assay [3] and in assay [7] was “inactive” each time.
For `CCN(c1cc(-c2ccc(CN3CCOCC3)cc2)cc(C(=O)NCc2c(C)cc(C)[nH]c2=O)c1C)C1CCOCC1`, the Potency in assay [1] is 3.38 µM (active). For the same compound, the Potency entry in assay [3] is “inactive”.
Turning to `CCN(CC)C(=O)C(c1ccccc1)N1CCN(c2ccc(NC(=O)c3ccccc3-c3cccnc3)cc2F)CC1` (configuration not stated), the Potency in assay [1] is 9.52 µM (active). Also, the Potency result in assay [3] and in assay [7] was “inactive” throughout.
Take `Nc1nc2c(c(N3CC[C@@H](N)C3)n1)CCCc1ccccc1-2`: the Potency result in assay [1] is “inactive”. Moreover, the Potency in assay [3] is 20.5 µM (active); in assay [7] it was 18.3 µM (active).
